Screens as filed in PubChem.
GAA850 FXN act: FXN promoter activators, primary screen, cell-based, luciferase luminescence, HEK293 lucGAA850; HEK293 lucGAA850 FXN promoter luciferase reporter, 24 h; percent of 10 µM SAHA response; AID 540364, 2011; 360,000 compounds, 0.56% hits; activation, % at 6 µM;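 active = activation above the average of all compounds screened plus 3 SD, cutoff fixed separately per campaign, cut at about 7.5% in these data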;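 note: 0% = DMSO wells and 100% = 10 µM SAHA wells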
HSF-1 act: HSF-1 activators, primary screen, NIH3T3-HGL cells, MG132 stress, luminescence, single point | NIH3T3-HGL HSF-1 luciferase reporter, 8 h; 100% = twice DMSO control signal | activation, % at 9 µM | 300,000 compounds, 1.7% hits | AID 504408, 2011;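 active = mean replicate activation of at least 50% with a set share of replicates each reaching 50%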;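 note: 0% = median of the neutral control wells and 100% = twice that signal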
HSF1 inh: HSF1 inhibitors in luciferase reporter cells, primary screen, cell-based, NIH3T3, luminescence; NIH3T3-HGL HSE-luciferase, MG132-induced, luminescence 8 h; active compounds read low; 300,000 compounds, 0.77% hits; activity change, negative = inhibition, % at 7.5 µM (by protocol);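 active = more than half of replicate wells show activity change below -50%, luminescence cut by over half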;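 note: luciferase reports HSF-1 transcriptional activity via heat shock element; 0% = median of DMSO wells and -100% = zero luminescence signal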
DAX1 inh: DAX1 (NR0B1) inhibitors, primary screen, cell-based, HEK293, Gal4-DAX1, luciferase luminescence; Nuclear receptor subfamily 0 group B member 1 (Homo sapiens), P51843; HEK293 Gal4-DAX1 luciferase reporter; inhibition, % at 6.75 µM; 340,000 compounds, 0.99% hits; AID 504766, 2011;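 active = inhibition above the mean over all tested compounds plus 3 SD, cut at about 4.2% in these data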;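 note: 0% = DAX1-transfected cells with DMSO and 100% = empty-vector control cells with DMSO; inhibition shows as a rise in luminescence from relieved DAX1 repression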
AHR activator: AHR activators, primary screen, cell-based, luminescence, luciferase reporter, human. Aryl hydrocarbon receptor (Homo sapiens), P35869. AHR-responsive luciferase reporter cells. activation, % at 5 µM. 320,000 compounds, 2.5% hits; in the data active = activation above about 47%;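 note: 0% = vehicle wells and 100% = reference agonist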
Target sequence (P35869 whole entry, looked up): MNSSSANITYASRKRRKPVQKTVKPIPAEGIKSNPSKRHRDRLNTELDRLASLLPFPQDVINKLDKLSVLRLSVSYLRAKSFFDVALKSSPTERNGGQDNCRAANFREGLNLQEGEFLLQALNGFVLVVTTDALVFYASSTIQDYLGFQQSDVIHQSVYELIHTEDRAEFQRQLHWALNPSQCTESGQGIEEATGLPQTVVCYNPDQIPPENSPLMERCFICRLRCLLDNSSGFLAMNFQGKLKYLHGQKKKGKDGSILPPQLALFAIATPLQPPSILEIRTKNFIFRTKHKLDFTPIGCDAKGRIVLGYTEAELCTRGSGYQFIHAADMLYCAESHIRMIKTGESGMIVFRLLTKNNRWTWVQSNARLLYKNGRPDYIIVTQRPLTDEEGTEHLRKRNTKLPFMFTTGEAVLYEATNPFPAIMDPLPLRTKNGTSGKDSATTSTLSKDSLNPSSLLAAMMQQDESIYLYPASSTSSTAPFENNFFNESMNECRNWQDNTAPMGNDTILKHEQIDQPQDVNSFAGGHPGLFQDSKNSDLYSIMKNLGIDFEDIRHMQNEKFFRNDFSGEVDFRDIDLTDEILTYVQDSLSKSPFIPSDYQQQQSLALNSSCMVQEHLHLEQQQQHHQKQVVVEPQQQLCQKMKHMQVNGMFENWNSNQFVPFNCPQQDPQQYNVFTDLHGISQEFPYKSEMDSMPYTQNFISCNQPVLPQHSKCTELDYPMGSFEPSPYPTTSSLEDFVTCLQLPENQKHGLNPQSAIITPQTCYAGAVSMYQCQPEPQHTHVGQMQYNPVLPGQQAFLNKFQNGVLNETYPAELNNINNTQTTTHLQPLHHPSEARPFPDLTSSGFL
* = called active by the depositor; nt = no result given. A selection: hits, their analogues and other compounds. The true share with any hit is near 5.4%.

SMILES	GAA850 FXN act	HSF-1 act	HSF1 inh	DAX1 inh	AHR activator
Nc1c(C(=O)NCCc2ccc(Cl)cc2)sc2ccc(S(=O)(=O)N3CCCCC3)cc12	nt	63*	36	nt	4
Cc1nnsc1C(=O)Nc1ccccc1	4	9	-6	0	1
O=[N+]([O-])c1ccccc1CNC1CCCc2ccccc21 (stereo unspecified)	1	8	2	3	4
Cc1ccc(S(=O)(=O)N(C)C)cc1NC(=O)COC(=O)Cc1cccs1	1	-9	-4	0	-2
Cc1cccc(NC(=O)NNC(=O)c2sccc2-n2cccc2)c1	2	5	2	-1	53*
CN(C(=O)c1cccc(Cl)c1)C1CCCN(Cc2ccccc2F)C1 (stereo unspecified)	-1	5	4	0	-3
COc1ccc(C2SCC(C(=O)O)N2C(C)=O)cc1OC (stereo unspecified)	1	-9	-2	8.4*	0
O=C1CCCC2=C1CC(C(=O)OCc1ccccc1)C(=O)N2Cc1ccccc1 (stereo unspecified)	0	nt	nt	-1	nt
CCOc1ccc2nc(/N=C/c3c(C)[nH]n(-c4ccccc4)c3=O)sc2c1	7	4	-2	4	45
COC(=O)c1c(C)oc(C)c1S(=O)(=O)N1CCCC1	1	-6	-2	4.4*	-2
Cc1c(C(=O)Nc2nccs2)oc2ccccc12	5	nt	nt	4.6*	nt
Cc1ccc2ncc(NC(=O)c3ccc(F)cc3)c(=O)n2c1	1	-7	7	1	2
C=CCOC(=O)C1=C(C)Nc2ncnn2C1c1cccs1 (stereo unspecified)	-1	10	5	0	2
COc1ccc(C(=O)Nc2ccccc2C(=O)Nc2cc(C)ccn2)cc1	4	37	14	1	56*
CC(=O)Nc1ccc(-c2cc(N)n(-c3ccccc3)n2)cc1	8	-50	-46	2	72*
COc1ccc(C(=O)CSc2ccc(-c3ccccc3)nn2)cc1	1	35	2	4.6*	3
O=C(O)c1cc(Cl)c2ccccc2c1O	3	32	5	0	31
C[C@@H]1CCCCO[C@@H](CN(C)S(=O)(=O)c2ccccc2)[C@@H](C)CN([C@H](C)CO)C(=O)c2cc(N(C)C)ccc2O1	0	nt	nt	1	nt
O=C(NCCN1CCOCC1)c1cccn2c(=O)c3c4c(sc3nc12)CCCC4	nt	-7	-6	nt	54*
Cc1ccc(-c2noc(CSc3ccccc3)n2)cc1	4	69*	37	0	4
O=C(Cn1nc(-c2cccc(Cl)c2)ccc1=O)Nc1ccc(C(=O)NC2CC2)cc1	-1	6	9	-1	1
CCS(=O)(=O)c1ncc(Cl)c(C(=O)Nc2ccc(S(=O)(=O)N3CCCC(C)C3)cc2)n1 (stereo unspecified)	-14	-80	-79*	-1	-3
Clc1ccc(OCc2nnc(-c3ccccc3Br)o2)cc1	1	44	15	0	3
COc1ccccc1NC(=O)c1sc(Cl)nc1C	0	-2	3	0	70*
O=C(NC(=S)Nc1nc(-c2ccccc2)cs1)c1ccco1	5	24	12	1	17
SMILES	GAA850 FXN act	HSF-1 act	HSF1 inh	DAX1 inh	AHR activator
CCOC(=O)c1sc2nc(-c3cccnc3)ccc2c1N	7	75*	36	1	0
O=C(COc1ccc(Cl)cc1Cl)OCC(=O)N1CCCc2ccccc21	1	-10	-4	9.8*	1
CCCCCn1c(=N)n(CC(O)COc2ccccc2OC)c2ccccc21 (stereo unspecified)	-8	5	-4	-1	49*
CN(C)CC(CCC(CN(C)C)C(=O)c1ccccc1)C(=O)c1ccccc1 (stereo unspecified)	-17	-63	-69*	-9	nt
COc1ccc(OC)c(-c2cc(C(=O)Nc3cccc(Cl)c3)no2)c1	6	-7	0	1	55*
CNC[C@H]1Oc2c(NS(=O)(=O)c3ccccc3)cccc2C(=O)N([C@H](C)CO)C[C@@H]1C	1	nt	nt	0	1
